Most compounds without a hit are left out; they make up all but 2.9% or so of the library.
ADAM17 inh – inhibitors of human ADAM17; P78536; recombinant ADAM17, EDANS/DABCYL FRET peptide cleavage; inhibition, % at 6.95 µM; 370,000 compounds, 0.83% hits;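 active = inhibition above the mean of compounds lying between control limits plus 3 SD, set per campaign, cut at about 8.5% in these data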
KLK7 zymogen act – activates the human kallikrein-7 zymogen; P49862; purified proKLK7, EDANS-DABCYL substrate fluorescence; 100% is mature enzyme control, 0% vehicle; activation, % at 7 µM; 370,000 compounds, 0.9% hits;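 active = activation above the mean of all tested compounds plus 3 SD, computed per campaign excluding outliers beyond control limits, cut at about 13% in these data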
Target sequence (P49862 whole entry, looked up): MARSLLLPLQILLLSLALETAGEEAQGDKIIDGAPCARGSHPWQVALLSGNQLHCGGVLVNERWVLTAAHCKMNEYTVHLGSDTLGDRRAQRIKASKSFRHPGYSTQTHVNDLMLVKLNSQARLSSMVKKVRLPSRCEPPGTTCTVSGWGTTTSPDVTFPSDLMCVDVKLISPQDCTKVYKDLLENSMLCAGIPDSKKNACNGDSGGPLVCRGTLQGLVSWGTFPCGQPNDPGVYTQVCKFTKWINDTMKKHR
ADAM10 inh – ADAM10 inhibition, QFRET primary screen. recombinant ADAM10, EDANS/DABCYL FRET peptide cleavage, 3 h. inhibition, % at 7 µM. 370,000 compounds, 0.62% hits;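 active = inhibition above a per-campaign cutoff equal to the mean of compounds falling between control-based bounds plus 3 SD, cut at about 20% in these data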
PLCg1 inh – inhibitors of human phospholipase C gamma1 | P19174 | purified PLC-gamma1, fluorogenic substrate, fluorescence | inhibition, % at 12.2 µM | 370,000 compounds, 0.84% hits | AID 720700; in the data active = inhibition above about 9.5%
PLCb3 inh – blocks human PLC-beta3 enzyme activity; 370,000 compounds, 0.18% hits; inhibition, % at 12.2 µM; Purified PLC-beta3, fluorogenic substrate, fluorescence; AID 720704; Q01970; in the data active = inhibition above about 11%
proKLK7 act conf – confirmation of human kallikrein-7 zymogen activators. shares compounds with KLK7 zymogen act. purified proKLK7, EDANS-DABCYL substrate fluorescence; scaled: vehicle 0, mature enzyme 100. activation, % at 7 µM. 3,200 compounds, 68% hits;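 active = activation, as change over the incubation, above the mean of all tested compounds plus 3 SD, cut at about 13% in these data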
EDANS interfere – fluorescence interference counter-screen for KLK7 activators; shares compounds with KLK7 zymogen act; EDANS-DABCYL substrate fluorescence interference, no enzyme, 4 h; solvent 0%, active enzyme control 100%; activation, % at 7 µM; 3,200 compounds, 80% hits; AID 686952;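 active = activation above the all-compound mean plus 3 SD, ignoring values outside control-based bounds, cut at about 4.8% in these data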;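 note: value is the 4 h activation minus the activation read at time zero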
EDANS interf – EDANS fluorescence interference in dose response, no enzyme | EC50, µM | EDANS-DABCYL peptide fluorescence interference | shares compounds with KLK7 zymogen act | AID 720493 | 250 compounds, 20% hits;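 active = compounds that raise the fluorescence signal in this interference counterscreen, with EC50 at or below 10 µM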;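 note: intact quenched peptide substrate alone read at 355 nm excitation and 520 nm emission; signal is fluorescence gain from T0 to T4 after four hours at room temperature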
A number is an active result; – = inactive; · = no result shown.

SMILES	ADAM17 inh	KLK7 zymogen act	ADAM10 inh	PLCg1 inh	PLCb3 inh	proKLK7 act conf	EDANS interfere	others
CCN(CC)Cc1c(O)ccc2cc(-c3nc4ccccc4n3C)c(=O)oc12	–	52	–	–	–	73	76
N#C/C(=C\c1ccc(-c2nc3ccccc3s2)o1)C(N)=O	–	17	–	–	–	–	5.9
COc1cccc(Cn2cc(COC(=O)N3CCOCC3)nn2)c1	–	–	–	–	–	·	·
CN(C)C(CNC(=O)c1cc(-c2ccco2)nc2ccccc12)c1ccccc1 (stereo not drawn)	–	31.1	–	–	–	–	–
CC(C)C[C@@H](CN1CCC[C@@H]1CN1C(=O)C(=O)NC[C@@H]1Cc1ccccc1)N1C[C@H](Cc2ccccc2)N(CC2CCCCC2)C(=O)C1=O	–	–	–	–	–	·	·
CCCN1C(=O)c2[nH]nc(-c3ccccc3)c2C1c1ccc(C)cc1 (stereo not drawn)	–	–	–	–	–	·	·
Cc1nc2nc(CCNS(=O)(=O)c3ccc(Cl)cc3)cn2nc1C	–	24	–	–	–	75	75
NC(=O)NC(=O)COC(=O)c1ccc(Cl)c(S(=O)(=O)N(Cc2ccccc2)c2ccc(Cl)cc2)c1	–	–	–	–	–	·	·
Cc1ccccc1OCCC(=O)OCC(=O)Nc1ccc(C)c(S(=O)(=O)N2CCCCC2)c1	–	–	–	–	–	·	·
O=C(NCCCN1CCC(Cc2ccccc2)CC1)C1CCN(S(=O)(=O)N2CCOCC2)CC1	–	–	–	–	–	·	·
O=C(NCCCN1CCOCC1)c1cc(-c2ccco2)nc2ccccc12	–	62.5	–	–	–	17.7	30.2
O=C1C(=O)N(Cc2ccc(-c3ccccc3)cc2)c2ccc(OC(F)(F)F)cc21	–	·	–	–	–	·	·
CSc1ccc(/C=C/C(=O)OCC(=O)NC2CCS(=O)(=O)C2)cc1 (stereo not drawn)	–	23	–	–	–	20	16	EDANS interf=–
CC[C@]12c3[nH]c4cc(-c5ccco5)ccc4c3CCN1C(=O)[C@@H](CC(=O)NCCCOC)C[C@@H]2C(=O)N1CCN(C(=O)C2CC2)CC1	–	89	–	–	–	81	94
N#Cc1c(N)n(CCCN2CCOCC2)c2nc3ccccc3nc12	–	47	–	–	–	68	79
Cc1oc2c(CN3CCCC(C)C3)c(O)ccc2c(=O)c1-c1ccccc1 (stereo not drawn)	–	33	–	–	–	23	23
CCNC(=O)Nc1ccc2c(c1)c(=O)n(C)n2CC=C(C)C	–	40.4	–	–	–	32.7	31.2
Oc1ccc(/C=N/Nc2cc(N3CCCC3)nc(N3CCCC3)n2)cc1	–	–	–	–	–	·	·
COc1ccc(Cl)c(NC(=O)Nc2c(C)n(-c3ccccc3)c(=O)n2C)c1	–	–	–	–	–	·	·
COc1ccc(OC)c2sc(NC(=O)C3=COCCO3)nc12	–	56	–	–	–	–	–
O=C(NC1CCCc2c1cnn2-c1ccc(F)cc1F)c1cccs1 (stereo not drawn)	–	·	–	–	–	·	·
COC(=O)CC1(c2cccc3ccccc23)C(=O)c2ccccc2C1=O	–	–	–	–	–	·	·
COc1ccc(NC(=O)N(C)C[C@@H]2OCc3cn(nn3)CCCC(=O)N([C@H](C)CO)C[C@H]2C)cc1	–	–	–	–	–	·	·
OC(COc1ccc(OCc2ccccc2)cc1)CN1CCCCC1 (stereo not drawn)	–	–	–	–	–	·	·
Cc1c(NC(=O)CN2CCN(c3ccccc3)CC2)c(=O)n(-c2ccccc2)n1C	–	–	–	–	–	·	·
SMILES	ADAM17 inh	KLK7 zymogen act	ADAM10 inh	PLCg1 inh	PLCb3 inh	proKLK7 act conf	EDANS interfere	others
COc1ccc(NC(=O)CN(C)C(=O)C2CC(=O)N(CCc3ccc(OC)c(OC)c3)C2)cc1 (stereo not drawn)	–	–	–	–	–	·	·
COc1ccc(CN2C/C(=C/C3=CCCCC3)N(C(=O)OCc3ccccc3)C2=N)c(OC)c1	–	–	–	–	–	·	·
CC(=O)Nc1cccc(Nc2nc(-c3ccccc3)nc3ccccc23)c1	–	18.9	–	–	–	–	7.8
CCc1ccc2c(CN3CCN(S(=O)(=O)c4ccc5c(c4)OCCO5)CC3)cc(=O)oc2c1	–	–	–	–	–	·	·
COc1ccc(NS(=O)(=O)c2cc(NC(=O)c3cnc(C)cn3)ccc2N2CCCC2)cc1	–	–	–	–	–	·	·
Cc1cc(-c2nnc(SCC(=O)Nc3cccc4ccccc34)n2N)n[nH]1	–	–	–	–	–	·	·
CC(C)CCNC(=O)c1cc(-c2ccco2)nc2ccccc12	–	12.8	–	–	–	–	–
CCN(CC)CCCNc1ccc2ncn3c4ccc(O)cc4c(=O)c1c23	–	71.0	–	–	–	–	28.4
COc1ccccc1-c1c(C)oc2c(CN3CCOCC3)c(O)ccc2c1=O	–	65.9	–	–	–	69.3	78.9
C=C(C)Cn1c2ccc(NC(=O)NCCc3cccs3)cc2c(=O)n1C	–	25.8	–	–	–	18.6	9.8	EDANS interf=–
O=C1NC(Cc2ccccc2)c2nc3ccccc3c(=O)n2-c2ccc(Cl)cc21 (stereo not drawn)	–	–	–	–	–	·	·
CC(C)N(C(=O)[C@H]1C[C@H](CC(=O)NCCCN(C)C)C(=O)N2CCc3c([nH]c4cc(-c5ccco5)ccc34)[C@]12C)C(C)C	–	103	–	–	–	73	88
C=CCN(c1ccccc1)S(=O)(=O)c1cccc(C(=O)Oc2ccc3c(C)cc(=O)oc3c2)c1	–	42	–	–	–	405	422
COc1ccc(NC(=O)c2cc(-c3ccco3)nc3ccccc23)cc1	–	14.6	–	–	–	14.0	20.5
CN(C)[C@@H]1CCN(c2ccc3c(c2)O[C@H]2CCN(C2)S3(=O)=O)C1	–	–	–	–	–	·	·
Cc1cc(=O)oc2cc(N3C(=O)CC(Cc4ccccc4)C3=O)ccc12 (stereo not drawn)	–	19.1	–	–	–	25.0	23.3
CCCCNC(=O)C1C(c2ccc(C(F)(F)F)cc2)=Nc2ccccc2N1C(=O)c1ccc2nc(C)[nH]c2c1 (stereo not drawn)	–	92	–	–	–	–	–
C/C(CC(=O)Nc1ccc(Cl)c(Cl)c1)=N\NC(=O)Cc1ccccc1	–	–	–	–	–	·	·
CC1(C)Oc2ccc3ccc(=O)oc3c2C(/C=N/O)C1=O (stereo not drawn)	–	27	–	–	–	17	18
CC1CN(S(=O)(=O)c2csc(C(=O)Nc3ccccc3)c2)CC(C)O1 (stereo not drawn)	–	–	–	–	–	·	·
CCC(C)Nc1nc2ccccc2n2c(C)nnc12 (stereo not drawn)	–	–	–	–	–	·	·

Bioassay records: PubChem BioAssay, The Scripps Research Institute Molecular Screening Center
